Here are results for 37 targets from the supplement of paper PMC12819154, “High-throughput peptide-centric local stability assay extends protein–ligand identification to membrane proteins, tissues and bacteria” (Nature Structural & Molecular Biology, 2025).

Sequence of UniProt Q923T9 (Q923T9 whole entry): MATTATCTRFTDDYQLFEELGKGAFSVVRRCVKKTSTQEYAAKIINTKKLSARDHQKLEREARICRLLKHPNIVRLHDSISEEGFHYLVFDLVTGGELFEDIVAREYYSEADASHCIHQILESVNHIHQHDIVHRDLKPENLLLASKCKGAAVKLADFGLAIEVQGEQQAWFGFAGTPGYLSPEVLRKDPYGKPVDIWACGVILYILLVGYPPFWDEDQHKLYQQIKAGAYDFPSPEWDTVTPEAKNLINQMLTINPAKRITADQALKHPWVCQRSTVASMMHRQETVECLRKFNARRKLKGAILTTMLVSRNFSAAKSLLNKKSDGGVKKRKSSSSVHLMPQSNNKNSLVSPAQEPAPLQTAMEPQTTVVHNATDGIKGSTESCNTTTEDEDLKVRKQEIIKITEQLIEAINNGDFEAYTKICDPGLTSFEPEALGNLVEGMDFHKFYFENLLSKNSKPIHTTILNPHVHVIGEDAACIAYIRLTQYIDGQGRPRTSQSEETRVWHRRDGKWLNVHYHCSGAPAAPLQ
Sequence of UniProt Q9R257 (Q9R257 whole entry): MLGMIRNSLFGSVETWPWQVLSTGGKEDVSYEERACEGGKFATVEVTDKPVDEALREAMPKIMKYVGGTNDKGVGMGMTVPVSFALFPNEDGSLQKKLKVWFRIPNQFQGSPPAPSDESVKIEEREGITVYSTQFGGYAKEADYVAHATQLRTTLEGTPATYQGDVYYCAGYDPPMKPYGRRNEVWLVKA
Sequence of UniProt P51174 (P51174 whole entry): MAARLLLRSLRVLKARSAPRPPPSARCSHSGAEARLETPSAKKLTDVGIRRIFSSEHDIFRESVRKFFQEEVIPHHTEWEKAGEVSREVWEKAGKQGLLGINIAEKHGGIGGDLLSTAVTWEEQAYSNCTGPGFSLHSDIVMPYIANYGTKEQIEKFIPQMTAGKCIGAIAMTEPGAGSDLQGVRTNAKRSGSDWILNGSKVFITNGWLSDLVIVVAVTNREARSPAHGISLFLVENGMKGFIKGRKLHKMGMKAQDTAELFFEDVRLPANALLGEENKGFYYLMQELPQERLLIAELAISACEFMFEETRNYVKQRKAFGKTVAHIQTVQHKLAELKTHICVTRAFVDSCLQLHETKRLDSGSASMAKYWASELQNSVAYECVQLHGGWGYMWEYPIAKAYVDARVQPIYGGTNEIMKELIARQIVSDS
Sequence of UniProt Q8BRK8 (Q8BRK8 whole entry): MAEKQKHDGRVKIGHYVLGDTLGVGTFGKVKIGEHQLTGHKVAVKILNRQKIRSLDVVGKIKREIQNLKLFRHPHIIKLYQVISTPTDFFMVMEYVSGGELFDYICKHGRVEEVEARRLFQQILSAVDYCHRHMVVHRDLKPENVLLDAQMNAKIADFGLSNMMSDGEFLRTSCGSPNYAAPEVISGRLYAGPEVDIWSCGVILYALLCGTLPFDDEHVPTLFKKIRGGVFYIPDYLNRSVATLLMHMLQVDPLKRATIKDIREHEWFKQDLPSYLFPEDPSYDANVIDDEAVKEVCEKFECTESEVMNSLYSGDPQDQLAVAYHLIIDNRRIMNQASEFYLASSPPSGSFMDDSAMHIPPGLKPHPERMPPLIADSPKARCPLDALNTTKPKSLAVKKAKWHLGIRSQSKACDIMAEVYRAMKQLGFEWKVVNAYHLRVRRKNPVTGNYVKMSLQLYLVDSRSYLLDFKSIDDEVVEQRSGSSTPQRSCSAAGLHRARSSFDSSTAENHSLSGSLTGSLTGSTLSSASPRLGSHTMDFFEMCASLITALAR
Sequence of UniProt Q91XU3 (Q91XU3 whole entry): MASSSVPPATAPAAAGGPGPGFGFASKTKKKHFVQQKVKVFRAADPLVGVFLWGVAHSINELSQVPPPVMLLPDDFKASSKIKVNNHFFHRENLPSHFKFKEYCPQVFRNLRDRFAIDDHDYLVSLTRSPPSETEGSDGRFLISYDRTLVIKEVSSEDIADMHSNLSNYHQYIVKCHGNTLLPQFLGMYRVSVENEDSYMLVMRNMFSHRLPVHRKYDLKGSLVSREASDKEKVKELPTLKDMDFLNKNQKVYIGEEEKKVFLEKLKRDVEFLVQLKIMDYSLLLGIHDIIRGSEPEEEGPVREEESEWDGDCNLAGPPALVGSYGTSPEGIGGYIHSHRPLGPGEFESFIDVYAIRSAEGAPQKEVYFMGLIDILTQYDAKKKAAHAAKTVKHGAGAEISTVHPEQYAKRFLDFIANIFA
Sequence of UniProt Q925I1 (Q925I1 whole entry): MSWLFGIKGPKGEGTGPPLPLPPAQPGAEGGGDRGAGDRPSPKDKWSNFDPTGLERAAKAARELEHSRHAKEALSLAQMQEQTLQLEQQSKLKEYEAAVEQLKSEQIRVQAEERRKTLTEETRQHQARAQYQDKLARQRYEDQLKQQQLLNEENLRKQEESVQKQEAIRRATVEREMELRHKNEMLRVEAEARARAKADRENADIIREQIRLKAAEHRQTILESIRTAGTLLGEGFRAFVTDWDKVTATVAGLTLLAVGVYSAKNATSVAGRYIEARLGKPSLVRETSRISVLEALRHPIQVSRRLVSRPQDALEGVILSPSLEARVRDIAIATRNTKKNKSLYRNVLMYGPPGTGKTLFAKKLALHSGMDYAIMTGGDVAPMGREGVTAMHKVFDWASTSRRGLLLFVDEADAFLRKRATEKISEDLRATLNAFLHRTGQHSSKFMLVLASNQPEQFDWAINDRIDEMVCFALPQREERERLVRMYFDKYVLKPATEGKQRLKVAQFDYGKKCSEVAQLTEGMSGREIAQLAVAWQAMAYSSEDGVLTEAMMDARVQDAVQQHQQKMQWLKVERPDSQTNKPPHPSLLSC
Sequence of UniProt P54823 (P54823 whole entry): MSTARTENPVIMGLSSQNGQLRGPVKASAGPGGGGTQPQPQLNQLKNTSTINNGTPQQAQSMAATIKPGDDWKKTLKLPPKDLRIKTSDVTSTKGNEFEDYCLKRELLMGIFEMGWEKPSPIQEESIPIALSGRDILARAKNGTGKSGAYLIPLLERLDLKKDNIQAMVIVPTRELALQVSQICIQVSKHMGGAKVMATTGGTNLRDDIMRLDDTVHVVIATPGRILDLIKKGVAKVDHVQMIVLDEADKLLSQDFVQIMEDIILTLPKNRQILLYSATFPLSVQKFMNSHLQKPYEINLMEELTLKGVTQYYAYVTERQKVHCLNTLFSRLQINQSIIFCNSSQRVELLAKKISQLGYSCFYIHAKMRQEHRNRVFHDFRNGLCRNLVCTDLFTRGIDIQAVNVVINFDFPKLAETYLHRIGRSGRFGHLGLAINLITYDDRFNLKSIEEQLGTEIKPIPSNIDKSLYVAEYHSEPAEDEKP
Sequence of UniProt Q8BPM2 (Q8BPM2 whole entry): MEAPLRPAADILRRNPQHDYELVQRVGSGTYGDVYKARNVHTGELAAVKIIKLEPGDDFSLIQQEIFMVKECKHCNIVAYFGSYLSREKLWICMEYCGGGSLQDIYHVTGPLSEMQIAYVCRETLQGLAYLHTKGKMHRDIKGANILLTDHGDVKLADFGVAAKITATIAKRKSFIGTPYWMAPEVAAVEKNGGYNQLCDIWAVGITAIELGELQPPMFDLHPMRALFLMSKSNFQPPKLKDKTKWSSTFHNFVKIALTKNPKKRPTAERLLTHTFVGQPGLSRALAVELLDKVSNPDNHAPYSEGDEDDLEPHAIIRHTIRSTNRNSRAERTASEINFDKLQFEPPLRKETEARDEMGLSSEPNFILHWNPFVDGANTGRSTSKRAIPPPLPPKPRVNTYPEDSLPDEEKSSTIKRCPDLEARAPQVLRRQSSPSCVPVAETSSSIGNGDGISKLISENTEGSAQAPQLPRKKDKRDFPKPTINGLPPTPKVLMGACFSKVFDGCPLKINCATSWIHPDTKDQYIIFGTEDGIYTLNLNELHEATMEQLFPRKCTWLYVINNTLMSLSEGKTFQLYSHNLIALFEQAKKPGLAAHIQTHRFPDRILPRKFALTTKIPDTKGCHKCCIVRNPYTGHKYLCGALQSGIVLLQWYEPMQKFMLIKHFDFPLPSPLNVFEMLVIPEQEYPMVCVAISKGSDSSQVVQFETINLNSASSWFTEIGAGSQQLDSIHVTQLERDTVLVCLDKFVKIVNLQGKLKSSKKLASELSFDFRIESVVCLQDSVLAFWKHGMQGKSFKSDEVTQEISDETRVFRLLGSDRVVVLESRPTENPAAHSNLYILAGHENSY
Sequence of UniProt Q99JT2 (Q99JT2 whole entry): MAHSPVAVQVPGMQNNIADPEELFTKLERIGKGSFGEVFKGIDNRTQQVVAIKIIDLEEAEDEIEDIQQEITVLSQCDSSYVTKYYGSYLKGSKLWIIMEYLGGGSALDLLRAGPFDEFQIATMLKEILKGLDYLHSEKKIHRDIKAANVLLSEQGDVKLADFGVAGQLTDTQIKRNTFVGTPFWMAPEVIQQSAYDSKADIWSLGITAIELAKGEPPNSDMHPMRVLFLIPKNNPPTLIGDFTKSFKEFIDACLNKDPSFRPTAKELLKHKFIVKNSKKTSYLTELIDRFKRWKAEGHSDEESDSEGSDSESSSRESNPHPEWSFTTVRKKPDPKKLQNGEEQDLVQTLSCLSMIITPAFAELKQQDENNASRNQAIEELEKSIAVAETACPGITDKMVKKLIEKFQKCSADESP
Sequence of UniProt Q7TSE6 (Q7TSE6 whole entry): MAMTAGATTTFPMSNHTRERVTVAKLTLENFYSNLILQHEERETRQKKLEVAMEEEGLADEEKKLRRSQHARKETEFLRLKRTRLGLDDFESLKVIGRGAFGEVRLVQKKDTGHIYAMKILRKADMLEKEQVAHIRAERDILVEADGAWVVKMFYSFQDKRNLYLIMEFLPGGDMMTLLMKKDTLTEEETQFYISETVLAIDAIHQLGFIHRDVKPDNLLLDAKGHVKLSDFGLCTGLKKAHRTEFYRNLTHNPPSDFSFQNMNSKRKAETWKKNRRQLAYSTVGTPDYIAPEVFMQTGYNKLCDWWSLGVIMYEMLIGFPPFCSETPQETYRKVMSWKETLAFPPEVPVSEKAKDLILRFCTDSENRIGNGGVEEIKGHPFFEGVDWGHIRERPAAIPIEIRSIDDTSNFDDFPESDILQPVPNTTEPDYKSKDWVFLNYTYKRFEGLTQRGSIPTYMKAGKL

Compound in this experiment: CN[C@@H]1C[C@H]2O[C@@](C)([C@@H]1OC)n1c3ccccc3c3c4c(c5c6ccccc6n2c5c31)C(=O)NC4 [staurosporine]
Briefly: log2 fold change of tryptic peptide abundance, ligand vs vehicle (limited proteolysis) (log2 ratio); higher = more trypsin-susceptible (destabilized). Conditions: ligand concentration: 20 uM; sample: mouse liver crude lysate; replicate design: treated separately.
In the case of “UniProt Q8C9S4 (peptide sequence: QEIEHLK, peptide start residue: 574)”, the log2 fold change was -1.24.
Next, “UniProt Q6PDI5 (peptide sequence: NLTSNMWR, peptide start residue: 1165)”: 0.284.
On to “UniProt Q925I1 (peptide sequence: LGKPSLVR, peptide start residue: 278)”, for which the log2 fold change is 0.434.
For “UniProt Q8BGS7 (peptide sequence: LFQLPTPPLSR, peptide start residue: 35)”, the log2 fold change was 0.348.
For “UniProt Q8BYC6 (peptide sequence: VLIDLIQR, peptide start residue: 285)”, the log2 fold change is -1.67.
Take “UniProt P54823 (peptide sequence: LDLKKDNIQAMVIVPTR, peptide start residue: 158)”: the log2 fold change came to 1.16.
In the case of “UniProt P06728 (peptide sequence: LQLTPYIQR, peptide start residue: 155)”, the log2 fold change was 0.346.
Take “UniProt Q91XU3 (peptide sequence: VYIGEEEKK, peptide start residue: 252)”: the log2 fold change is -1.32.
For “UniProt Q9WVJ2 (peptide sequence: GSIDEVDKR, peptide start residue: 322)”, the log2 fold change is -0.456.
Then “UniProt Q9CXI0 (peptide sequence: NVTHIDQALQEAHR, peptide start residue: 221)”, with -0.267.
Next, “UniProt Q9R257 (peptide sequence: FATVEVTDKPVDEALR, peptide start residue: 41)”: -0.672.
Turning to “UniProt O35469 (peptide sequence: QTILDVNLK, peptide start residue: 95)”, the log2 fold change is -0.227.
Then “UniProt Q3U214 (peptide sequence: YFLEMQDKLER, peptide start residue: 260)”, with 0.698; and “UniProt P09103 (peptide sequence: EADDIVNWLKK, peptide start residue: 123)”, with 0.314; and “UniProt P47911 (peptide sequence: HQEGEIFDTEK, peptide start residue: 235)”, with 0.281.
Next, “UniProt A2A974 (peptide sequence: SLSDKDLR, peptide start residue: 303)”: 0.2.
In the case of “UniProt P26149 (peptide sequence: YIPPFNR, peptide start residue: 311)”, the log2 fold change came to 0.476.
For the target “UniProt O55125 (peptide sequence: NNKEYLEFR, peptide start residue: 144)”, the log2 fold change came to 0.432.
As to “UniProt Q8BRK8 (peptide sequence: DLKPENVLLDAQMNAK, peptide start residue: 139)”, the log2 fold change was -3.83.
Then “UniProt Q8BPM2 (peptide sequence: LLTHTFVGQPGLSR, peptide start residue: 271)”, with -1.27.
Regarding “UniProt Q91Y86 (peptide sequence: MLVIDASKR, peptide start residue: 301)”, the log2 fold change was -1.79.
Turning to “UniProt Q99JT2 (peptide sequence: LADFGVAGQLTDTQIKR, peptide start residue: 156)”, the log2 fold change was -0.843.
For the target “UniProt Q9DCZ4 (peptide sequence: TQLEENISQLR, peptide start residue: 58)”, the log2 fold change was 0.253.
As for “UniProt Q9JLB2 (peptide sequence: DRFASAVPHTTR, peptide start residue: 505)”, the log2 fold change was 0.704.
For “UniProt Q7TSE6 (peptide sequence: LSDFGLCTGLKK, peptide start residue: 228)”, the log2 fold change is -2.66.
Take “UniProt Q9Z2A0 (peptide sequence: HIIKENKVPYVTR, peptide start residue: 120)”: the log2 fold change is -2.47.
Then “UniProt Q9DB41 (peptide sequence: GAAVNLTLVTPEK, peptide start residue: 68)”, with 0.677; and “UniProt Q64310 (peptide sequence: SMFAGVPTMR, peptide start residue: 140)”, with 0.247; and “UniProt O88643 (peptide sequence: LTDFGFCAQITPEQSKR, peptide start residue: 384)”, with -2.39.
Then “UniProt P51174 (peptide sequence: SPAHGISLFLVENGMKGFIK, peptide start residue: 225)”, with 0.439; and “UniProt P37172 (peptide sequence: GSWQGENVAVK, peptide start residue: 225)”, with -2.41.
Next, “UniProt P47754 (peptide sequence: TSVETALR, peptide start residue: 122)”: -0.836; “UniProt Q9R117 (peptide sequence: NVLLDNDR, peptide start residue: 1025)”: -1.42; “UniProt Q923T9 (peptide sequence: GAILTTMLVSR, peptide start residue: 302)”: -0.876.
Regarding “UniProt P36552 (peptide sequence: NPYAPTMHFNYR, peptide start residue: 240)”, the log2 fold change was -0.601.
Next, “UniProt Q9CZW6 (peptide sequence: GASWLGKR, peptide start residue: 64)”: -0.952.
Next, “UniProt Q6ZWQ0 (peptide sequence: INDRWQHLFDVIGSR, peptide start residue: 5986)”: 0.927.
